Laboratory results from PubChem BioAssay (NCATS).

Target: Cytochrome P450 3A4 (Homo sapiens) (UniProt P08684)
Assay: qHTS Assay for Activators of Cytochrome P450 3A4 (AID 885); further: nearly all actives have a fitted effect of over 65% in size
Settings: recombinant CYP3A4, Luciferin-PPXE luminescence, 60 min; series mostly up to 57.1 µM; activity change, positive = activation: at the top concentration; active means well fitted activation curve with a large enough effect; inconclusive means small, poorly fitted or top-dose-only effect; inactive means no such curve, though single readings can be large or run the other way
Procedure, shortened: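 Luminescent readout of luciferin formed from 25 uM Luciferin-PPXE (KM level) by 20 nM CYP3A4 in 200 mM KPO4, with 60 min NADPH-driven reaction at room temperature after 10 min compound exposure. Ketoconazole (57 uM) defined 100% inhibition.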

Sequence of Cytochrome P450 3A4 (Homo sapiens) (P08684 whole entry, looked up): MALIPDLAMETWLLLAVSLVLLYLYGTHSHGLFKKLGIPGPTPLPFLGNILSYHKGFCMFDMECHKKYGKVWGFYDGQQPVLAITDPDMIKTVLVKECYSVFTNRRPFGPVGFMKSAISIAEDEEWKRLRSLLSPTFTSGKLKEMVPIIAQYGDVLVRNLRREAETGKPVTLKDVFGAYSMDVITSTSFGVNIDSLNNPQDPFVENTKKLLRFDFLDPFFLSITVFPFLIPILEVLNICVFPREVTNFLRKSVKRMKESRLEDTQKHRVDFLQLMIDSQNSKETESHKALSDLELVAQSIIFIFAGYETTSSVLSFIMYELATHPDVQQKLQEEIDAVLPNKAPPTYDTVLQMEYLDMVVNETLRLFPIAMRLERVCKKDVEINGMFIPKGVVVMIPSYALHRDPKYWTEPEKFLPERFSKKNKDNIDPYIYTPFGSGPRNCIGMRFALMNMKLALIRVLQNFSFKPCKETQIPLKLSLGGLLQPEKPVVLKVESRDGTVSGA

Activity change, positive = activation, inactive:
COC(=O)c1ccc(C(NC(=O)OCc2ccccc2)/C(I)=C/[C@@H](C)C(=O)NCc2ccc(OC)c(O)c2)cc1 (stereo partly drawn) -108%, CCCCCCN(C(=O)CCCCCN1C(=O)NC(c2ccc(Cl)cc2)C(C(=O)OCc2ccccc2)=C1C)C(C(=O)NCCCC)c1ccc(OCC(=O)OC)c(C(=O)OC)c1 (stereo not drawn) -113%, COC(=O)c1ccc(C(NC(=O)OCc2ccccc2)/C(I)=C/[C@@H](C)C(=O)NCc2ccc(C)o2)cc1 (stereo partly drawn) -107%, COC(=O)c1ccc(C(NC(=O)OCc2ccccc2)/C(F)=C/[C@@H](C)C(=O)NCCO)cc1 (stereo partly drawn) -86.1%, COC(=O)c1ccc(C(NC(=O)OCc2ccccc2)/C(F)=C/[C@@H](C)C(=O)N(C)Cc2cccnc2)cc1 (stereo partly drawn) -89.8%, COC(=O)c1ccc(C(NC(=O)OCc2ccccc2)/C(=C/[C@@H](C)C(=O)NCc2nc3ccccc3s2)c2cccnc2)cc1 (stereo partly drawn) -63.1%, CCC[C@@H]1C[C@@]1(CCC)[C@@H](NC(=O)Oc1ccccc1)c1ccc(C(=O)OC)cc1 -101%, COC(=O)c1ccc(C(NC(=O)OCc2ccccc2)/C(C)=C/[C@@H](C)C(=O)NCCO)cc1 (stereo partly drawn) -113%
